# Hits are enriched below; roughly 6.2% of the tested compounds scored in any of these assays.
# HCMV inh: inhibitors of human cytomegalovirus. HFF cells, HCMV-luciferase reporter, 72 h; stronger effect = lower value. activity change, negative = inhibition, % at 57.5 µM. 4.5% of 410,000 active; in the data active = activity change below about -60%; inconclusive = no clear call, values can overlap the other calls; inactive = above about -39%
#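 Cell-based, HFFs, 1000 cells/well, 16 h 37C; cpds in DMSO + HCMV-luc, MOI 1 PFU/cell; 72 h 37C; OneGlo luminescence after 5 min RT; norm. to buffer vs Salinomycin 10uM.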
# FMDV antiviral: antivirals against foot and mouth disease virus | 1.2% of 410,000 active | FMDV antiviral cell-based qHTS | Potency, µM (highest dose often 57.9 µM), for the others: at the highest dose activity change, negative = inhibition, usual class: inhibitors; calls by dose curve; tested in HEK293T cells; note: read-out not given here; potency is the fitted concentration of half-maximal effect; nearly all actives have a fitted effect of over 45% in size
# LASV entry inh: blocks Lassa virus binding to or entry into cells. AID 540256. Lassa virus pseudotype entry inhibition, cell reporter. 1.2% of 300,000 active. Potency, µM (doses to about 37.9 µM), for the others: at the highest dose activity change, negative = inhibition, hits mostly inhibitors; calls by dose curve; tested in HEK293 cells; note: potency is the fitted concentration of half-maximal effect; nearly all actives have a fitted effect of over 50% in size
# Marburg entry inh: Marburg virus entry inhibition | Marburg virus pseudotyped entry inhibition, cell reporter | 1.8% of 300,000 active | AID 540276 | Potency, µM (titrated, usually from 37.8 µM), without a hit: at the highest dose activity change, negative = inhibition, usual class: inhibitors; calls by dose curve; tested in HEK293 cells; note: potency is the fitted concentration of half-maximal effect
# * marks the source's active call; other numbers are inactive results; ? = inconclusive; / = not tested or not shown; ! = repeats disagree; [ ] = remark or other dose. % is set by controls: 0 for no effect and ±100 for the full control effect.
SMILES,HCMV inh,FMDV antiviral,LASV entry inh,Marburg entry inh
CCCOc1ccc(N2C(=O)C[C@@H](N(Cc3ccc(S(N)(=O)=O)cc3)C(=O)CC)C2=O)cc1,/,/,/,2.6%
Cc1nn(C2CCS(=O)(=O)C2)c(Cl)c1/C=C/C(=O)OCC(=O)c1cc(C)n(-c2ccc(F)cc2)c1C (stereo unspecified),-85.8*,?,?,?
Cc1cc(C(=O)NCC2CCC3(CCN(Cc4ccccc4C)CC3)O2)n(C)n1 (stereo unspecified),/,-11.1%,/,/
CCOc1ccc(/C=N/NC(=O)c2[nH]ncc2Br)c(O)c1,-101.3*,-39.1%,1.83µM*,6.51µM*
CCOC(=O)Cn1nnnc1C(CC)N(Cc1cccs1)Cc1cc2cc(C)ccc2[nH]c1=O (stereo unspecified),-4.8,-18.7%,?,15.8µM*
COc1ccc(OC)c(N/C=C/C(=C(C#N)C#N)N(C)C)c1,-67.7*,12.0%,-6.1%[46.1 µM],?
Cc1ccccc1[C@@H](OCCN(C)C)c1ccccc1,/,/,/,-36.1%
O=C(CCNC(=O)c1ccc([N+](=O)[O-])cc1)NC1CCCc2ccccc21 (stereo unspecified),-1.9,-1.2%,?,2µM*
COc1ccc2c(c1)-c1nc(-n3ncc(C(=O)N(C)CC4CCCN(C)C4)c3C)ncc1CC2 (stereo unspecified),/,-16.8%,/,/
Cc1ccc2c(c1)Oc1ccc(NC(=O)CCl)cc1C(=O)N2,-88.5*,14.1µM*,?,?
O=C(Nc1nc(-c2ccccc2)cs1)c1ccc(S(=O)(=O)N2CCc3ccccc32)cc1,-77.4*,?,?,?
Cc1ccc(C(=O)Nc2ccc(Cc3ccncc3)cc2)cc1[N+](=O)[O-],-39.0,?,?,-28.5%
O=c1ccc2c(OCCCCc3ccccc3)c3ccoc3cc2o1,/,/,10.6%,?
CNC(=S)/N=C/NOCc1ccc(Cl)cc1Cl,-78.2*,?,?,?
O=C1CCC(=O)N1c1ccccc1OS(=O)(=O)c1ccccc1,-97.1*,-9.1%,6.3%,?
Cn1cc(SCC(=O)Nc2ccc3c(c2)OCO3)c2ccccc21,16.9,8.2%,/,/
O=C1NC(=O)C(=Cc2ccc(SC3CCCCC3)o2)C(=O)N1,172.4,17.8µM*,-27.9%,15.5%
COc1ccc(CNc2ncncc2-c2cccc(C#N)c2)c(OC)c1,/,22.4%,/,/
COc1ccc(-c2sc(Nc3ccccc3)n[n+]2-c2ccccc2)cc1Br,?,-24.9%,/,/
O=C(Nc1ccc(C(F)(F)F)cc1)N[C@H]1CC[C@@]23CCCN2C(=O)CCC[C@H]3C1Cc1ccccc1 (stereo partly specified),-22.6,/,/,/
CC(C)C[C@H]1CNC(=S)N1C[C@H]1CCCN1C[C@H](CC(C)C)N1C[C@H](Cc2ccc(O)cc2)N(CCc2ccccc2)C1=S,-94.9*,?,/,/
Cc1nc(NC(=O)CSc2ccc(-c3nc4ccccc4[nH]3)cn2)sc1C,-29.7,5.5%,21.1%,?
O=C(C1CCC(=O)N(C2CCCC2)C1)N1CCN(Cc2cccc(Cl)c2)CC1 (stereo unspecified),-71.6*,-7.4%,-11.9%,29.4%
Cc1cccc2cc(C#N)c(SCC(=O)N3CC(=O)Nc4ccccc43)nc12,-96.5*,?,?,?
O=C(Nc1ccc(-c2nc3cccnc3s2)cc1)c1ccc(Br)o1,-91.0*,12.8%,/,/
SMILES,HCMV inh,FMDV antiviral,LASV entry inh,Marburg entry inh
Cc1ccc2nc(-c3ccc(NC(=O)COC(=O)c4ccco4)cc3)sc2c1,-5.9,-55.1%,2.24µM*,1.26µM*
CCCCn1c(=N)n(CC(O)COc2cccc(C)c2)c2ccccc21 (stereo unspecified),-63.1*,?,?,?
CC(NCc1ccccc1)C1COc2ccccc2O1 (stereo unspecified),-20.1,-3.5%,-14.3%,-9.3%
Cn1nccc1C(=O)NCC1CCC2(CCN(Cc3cccc4ncccc34)CC2)O1 (stereo unspecified),/,-5.5%,/,/
CCc1ccc(NC(=O)C2CCN(S(=O)(=O)c3ccc4c(c3)CC(C)N4C(C)=O)CC2)cc1 (stereo unspecified),-92.8*,15.8µM*,/,/
COc1ccc(Cl)cc1NC(=O)COC(=O)C1=NNC(=O)CC1,-67.2*,-10.0%,?,7.6%
Cc1ccc(NC(=O)c2cnn(-c3ccccc3)c2C)cc1,38.6,-22.0%,/,/
Cc1ccc2[nH]c3c(c2c1)CCCC3NC(=O)CCl (stereo unspecified),/,-7.0%,8.91µM*,5.62µM*
COC1=C[C@H](C(=O)N2CCCC2)[C@H](C)[C@@H](c2ccccc2)CC1=O,/,/,?,2.0%[14.2 µM]
OC(CNCCc1ccc(C(F)(F)F)cc1)COc1cccc2ccccc12 (stereo unspecified),-11.6,?,?,?
CCCCN(C)CCNC(=O)C1CCN(c2nc3ccc(CC)cc3s2)CC1,-97.9*,0.4%,25.9%[46.1 µM],?
CCOC(=O)N[C@@H](Cc1cccnc1)C(=O)N1CCC[C@H]1C(=O)NCCc1ccccc1Cl,-19.2,/,/,/
COc1cccc(-n2cc(C(=O)NCCc3cccc(C)c3)c3ccccc3c2=O)c1,-36.2,6.0%,-9.5%[46.1 µM],/
Cc1ccc(C(C)C)cc1S(=O)(=O)NC1CC(C)(C)NC(C)(C)C1,-13.9,37.2%,?,12.6µM*
O=C(Nc1ccn2ccnc2n1)c1ccccc1OC(F)(F)F,-29.6,/,/,/
O=S(=O)([N-]c1nc2ccccc2nc1-[n+]1ccccc1)c1ccc(Cl)cc1,-62.2*,4.0%,0.6%,0.0%
CCOc1ccc(N(CC(=O)Nc2cccc(OC)c2)S(=O)(=O)c2c(C)noc2C)cc1,-62.2*,?,/,2.6%
CCOc1ccc(NC(=O)c2sc(-n3nc(C)c(Cc4ccc(Cl)cc4)c3C)nc2C)cc1,-29.0,?,7.7%[46.1 µM],1.5%[46.1 µM]
Cc1ccc2nc(SCC(=O)Nc3cc(C(F)(F)F)ccc3N3CCOCC3)[nH]c2c1,-88.8*,?,?,?
Cc1ccc(S(=O)(=O)N(Cc2ccccc2)c2ccccc2C(=O)NCc2ccco2)cc1,-18.5,/,?,?
Cc1ccc(NC(=O)C(=O)NCC(c2cccnc2)N2CCN(Cc3ccccc3)CC2)cc1Cl (stereo unspecified),-10.5,?,7.4%[46.1 µM],/
C/C(=N\NC(=O)c1ccccc1NC(=O)c1ccc(Cl)cc1)c1ccncc1,-28.0,3.16µM*,?,?
CCOc1ccccc1NC(=O)c1c(NC(=O)c2cccc(C)c2)sc2c1CCCC2,-85.0*,-9.7%,13.4%[46.1 µM],/
CCCc1c(-c2ccccc2)ncn1Cc1ccccc1OC,-17.0,?,/,/
O=C(Nc1nc(-c2ccc(S(=O)(=O)N3CCOCC3)cc2)cs1)c1ccccc1,-91.5*,14.1µM*,?,3.98µM*
SMILES,HCMV inh,FMDV antiviral,LASV entry inh,Marburg entry inh
Cc1nnnn1/C(=C\c1ccccc1)C(=O)OCC(=O)NC(C)(C)C,-13.7,17.8µM*,-18.7%,6.31µM*
Cc1cccn2cc(COc3ccc(-c4ccccc4)cc3)nc12,-90.4*,4.6%,?,?
COc1cc2cc(CNc3ccccc3)c(=O)n(CC(=O)Nc3ccc(C)c(Cl)c3)c2cc1OC,60.6,32.2%,0.6%[46.1 µM],/
O=C(CN1CCC(NC(=O)Cc2ccccc2)CC1)Nc1ccccc1Br,-63.5*,?,?,7.0%
COc1ccc(-c2cc(C)cc3c2OC(CNC(=O)c2cc(C(C)C)on2)C3)nn1 (stereo unspecified),/,-2.8%,/,/
Cc1ccc(C)c(NC(=S)NC(NC(=O)Cc2cccc3ccccc23)C(Cl)(Cl)Cl)c1 (stereo unspecified),-97.7*,-22.4%,7.94µM*,12.6µM*
Cc1ccc(SCC(=O)N2CCN(c3ccccn3)CC2)cc1,6.4,10.4%,10.5%[46.1 µM],26.3%[46.1 µM]

# Screens deposited in PubChem by National Center for Advancing Translational Sciences (NCATS).
